{
  "source": "PubChem BioAssay (NCATS)",
  "key": {"[1]": {"assay": "Primary fluorescence-based thiol-reactive (MSTI) qHTS assay for identification of artifact compounds. (AID 1845221); note: nearly all actives have a fitted effect of over 65% in size; note: potency is the fitted concentration of half-maximal effect; for activity change, negative = thiol reactive: series mostly up to about 54 µM", "outline": "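Compounds were incubated 1 h at room temperature in the dark with the MSTI probe (4 uM) in PBS pH 7.4, 2% DMSO. Signals were normalized between Acetyl-MSTI and MSTI.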"}, "[2]": {"test_system": "Nanoluciferase (engineered Oplophorus gracilirostris luciferase)", "assay": "Primary Nanoluciferase (NLuc) qHTS assay for identification of artifact compounds. (AID 1845222);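 note: NLuc secreted into diluted conditioned medium of S16 cells; series mostly up to about 54 µM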", "outline": "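Using secreted nanoluciferase in S16 culture medium (0.22 um filtered, 1:55 dilution), compounds were preincubated 15 min at RT. Signal was generated with Nano-Glo reagent (1:100) over 5 min.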"}, "[3]": {"assay": "Primary redox qHTS assay for identification of artifact compounds. (AID 1845223)", "outline": "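Amplex Red (25 uM) and HRP (250 mU/mL) in HBSS, with compounds for 15 min, then 250 uM DTT for 30 min, room temperature, dark. Fluorescence 525/598 nm read; normalized to DMSO and 10 uM DA3003; Hill fit.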"}},
  "note": "Unmarked numbers belong to inactive results. Results filed as inconclusive are left out. Entries that show only a call come without a potency. Calls of active or inactive are those of the source. Calls come from the whole dose curve; as a rule, active = well fitted curve in the direction sought with a large enough effect; inconclusive = small, poorly fitted or top-dose-only effect, or another doubt; inactive = no such curve, though single readings can be large; an effect the other way counts as inactive or inconclusive.",
  "data": [
    {"smiles": "CC1(C)CC[C@]2(C(=O)O)CC[C@]3(C)C(=CCC4[C@@]5(C)C[C@H](O)[C@H](O[C@@H]6O[C@H](CO)[C@@H](O)[C@H](O)[C@H]6O)[C@@](C)(CO)C5[C@H](O)C[C@]43C)[C@@H]2C1", "note": "(some centres not stated)", "values": [
      {"measurement": "Potency", "setting": "[1]", "result": "inactive"},
      {"measurement": "Potency", "setting": "[2]", "result": "inactive"},
      {"measurement": "Potency", "setting": "[3]", "result": "inactive"}
    ]},
    {"smiles": "COc1ccc(C(=O)OC2C3C=COC(OC4OC(CO)C(O)C(O)C4O)C3C3(CO)OC23)cc1OC", "note": "(configuration not stated)", "values": [
      {"measurement": "Potency", "setting": "[1]", "result": "4.12 µM (active)"},
      {"measurement": "Potency", "setting": "[2]", "result": "inactive"},
      {"measurement": "Potency", "setting": "[3]", "result": "inactive"}
    ]},
    {"smiles": "CC1(C)C[C@@H]2[C@H](C1)[C@@]1(C)C[C@]13C(O)OC[C@]3(O)[C@H]2O", "note": "(some centres not stated)", "values": [
      {"measurement": "Potency", "setting": "[1]", "result": "inactive"},
      {"measurement": "Potency", "setting": "[2]", "result": "inactive"},
      {"measurement": "Potency", "setting": "[3]", "result": "inactive"}
    ]},
    {"smiles": "COc1ccc(-n2c(=O)[nH]c3cc(C(=O)NCc4ccc(Cl)cc4)sc3c2=O)nc1OC", "values": [
      {"measurement": "Potency", "setting": "[1]", "result": "inactive"},
      {"measurement": "Potency", "setting": "[2]", "result": "inactive"},
      {"measurement": "Potency", "setting": "[3]", "result": "inactive"}
    ]},
    {"smiles": "CC(=O)OC[C@]12[C@@H](OC(=O)c3ccoc3)C[C@@H]3[C@@H](OC(C)=O)[C@]1(OC3(C)C)[C@@](C)(O)C[C@H](OC(=O)c1ccoc1)[C@@H]2OC(=O)c1ccoc1", "values": [
      {"measurement": "Potency", "setting": "[1]", "result": "inactive"},
      {"measurement": "Potency", "setting": "[2]", "result": "inactive"},
      {"measurement": "Potency", "setting": "[3]", "result": "inactive"}
    ]},
    {"smiles": "C/C=C(/C)C(=O)OC1C(OC(C)=O)C23C(O)OC4(CCC5C6(C)CCC(OC7OC(C(=O)O)C(O)C(OC8OC(CO)C(O)C(O)C8OC8OC(C)C(O)C(O)C8OC8OCC(O)C(O)C8O)C7OC7OC(CO)C(O)C(O)C7O)C(C)(C)C6CCC5(C)C4(C)CC2OC(C)=O)C3CC1(C)C", "note": "(configuration not stated)", "values": [
      {"measurement": "activity change, negative = thiol reactive", "setting": "[1]", "result": "196% [at 11.5 µM]"},
      {"measurement": "activity, negative = inhibition", "setting": "[2]", "result": "0.798% [at 11.6 µM]"},
      {"measurement": "redox activity (% of DA3003)", "setting": "[3]", "result": "6.91% [at 11.5 µM]"}
    ]},
    {"smiles": "CNC(C)C(=O)NC(C(=O)N1CCCC1C(=O)Nc1cccc2ncccc12)C(C)C", "note": "(configuration not stated)", "values": [
      {"measurement": "Potency", "setting": "[1]", "result": "inactive"},
      {"measurement": "Potency", "setting": "[2]", "result": "inactive"},
      {"measurement": "Potency", "setting": "[3]", "result": "inactive"}
    ]},
    {"smiles": "C[C@@]1(C(=O)O)CCC[C@@]2(C)C3=CC[C@H]4C[C@@]3(CC[C@H]12)CC4(O)CO", "note": "(some centres not stated)", "values": [
      {"measurement": "Potency", "setting": "[1]", "result": "inactive"},
      {"measurement": "Potency", "setting": "[2]", "result": "inactive"},
      {"measurement": "Potency", "setting": "[3]", "result": "inactive"}
    ]},
    {"smiles": "C=C(C)[C@@]1(O)C[C@@]2(C)C(=CC1=O)CC[C@@H](O)[C@@H]2C", "values": [
      {"measurement": "Potency", "setting": "[1]", "result": "inactive"},
      {"measurement": "Potency", "setting": "[2]", "result": "inactive"},
      {"measurement": "Potency", "setting": "[3]", "result": "inactive"}
    ]},
    {"smiles": "O=C(CCCCC1CCCCC1)N1CCC(c2cnc[nH]2)CC1", "values": [
      {"measurement": "Potency", "setting": "[1]", "result": "inactive"},
      {"measurement": "Potency", "setting": "[2]", "result": "inactive"},
      {"measurement": "Potency", "setting": "[3]", "result": "inactive"}
    ]},
    {"smiles": "COc1ccnc(CCc2nc3ncccc3[nH]2)c1", "values": [
      {"measurement": "Potency", "setting": "[1]", "result": "inactive"},
      {"measurement": "Potency", "setting": "[2]", "result": "inactive"},
      {"measurement": "Potency", "setting": "[3]", "result": "inactive"}
    ]},
    {"smiles": "OC[C@H]1O[C@@H](OCCc2ccccc2)[C@H](O)[C@@H](O)[C@@H]1O", "values": [
      {"measurement": "Potency", "setting": "[1]", "result": "11.9 µM (active)"},
      {"measurement": "Potency", "setting": "[2]", "result": "inactive"},
      {"measurement": "Potency", "setting": "[3]", "result": "inactive"}
    ]},
    {"smiles": "O=C(NC1CCN(CC(F)(F)F)CC1)c1ccc(-c2cccc(F)c2)nc1", "values": [
      {"measurement": "Potency", "setting": "[1]", "result": "inactive"},
      {"measurement": "Potency", "setting": "[2]", "result": "inactive"},
      {"measurement": "Potency", "setting": "[3]", "result": "inactive"}
    ]},
    {"smiles": "CCC(C)C(=O)OC[C@H]1O[C@H](O[C@H]2O[C@H](CO)[C@@H](O)[C@H](O)[C@H]2O)[C@H](O)[C@@H](O)[C@@H]1O", "note": "(some centres not stated)", "values": [
      {"measurement": "Potency", "setting": "[1]", "result": "inactive"},
      {"measurement": "Potency", "setting": "[2]", "result": "inactive"},
      {"measurement": "Potency", "setting": "[3]", "result": "inactive"}
    ]},
    {"smiles": "CC1(C)CC[C@]2(C(=O)O)CC[C@]3(C)C(=CCC4[C@@]5(C)C(=O)C[C@H](O)[C@@](C)(CO)C5CC[C@]43C)[C@@H]2C1", "note": "(some centres not stated)", "values": [
      {"measurement": "Potency", "setting": "[1]", "result": "inactive"},
      {"measurement": "Potency", "setting": "[2]", "result": "inactive"},
      {"measurement": "Potency", "setting": "[3]", "result": "inactive"}
    ]},
    {"smiles": "C[C@@H]1O[C@@H](O[C@H]2[C@@H]3C=CO[C@@H](O[C@@H]4O[C@H](CO)[C@@H](O)[C@H](O)[C@H]4O)[C@@H]3[C@@]3(CO)O[C@@H]23)[C@H](OC(=O)/C=C/c2ccc(O)cc2)[C@H](O)[C@H]1O", "values": [
      {"measurement": "Potency", "setting": "[1]", "result": "3.54 µM (active)"},
      {"measurement": "Potency", "setting": "[2]", "result": "inactive"},
      {"measurement": "Potency", "setting": "[3]", "result": "inactive"}
    ]},
    {"smiles": "CC1CC(=O)[C@]2(O)C(C(=O)OCCc3ccc(O)c(O)c3)=CO[C@@H](O[C@@H]3O[C@H](CO)[C@@H](O)[C@H](O)[C@H]3O)[C@H]12", "note": "(some centres not stated)", "values": [
      {"measurement": "Potency", "setting": "[1]", "result": "2.92 µM (active)"},
      {"measurement": "Potency", "setting": "[2]", "result": "inactive"},
      {"measurement": "Potency", "setting": "[3]", "result": "inactive"}
    ]},
    {"smiles": "C=C[C@@]1(C)CCC2=C([C@H]1OC(C)=O)[C@H](OC(C)=O)CC1[C@](C)(C(=O)OC)CC[C@H](OC(C)=O)[C@]21C", "note": "(some centres not stated)", "values": [
      {"measurement": "Potency", "setting": "[1]", "result": "inactive"},
      {"measurement": "Potency", "setting": "[2]", "result": "inactive"},
      {"measurement": "Potency", "setting": "[3]", "result": "inactive"}
    ]},
    {"smiles": "CC(=O)OC1C(O)C(C)(O)C(/C=C/C(=O)O)C2(C)CCCC(C)(C)C12", "note": "(configuration not stated)", "values": [
      {"measurement": "Potency", "setting": "[1]", "result": "inactive"},
      {"measurement": "Potency", "setting": "[2]", "result": "inactive"},
      {"measurement": "Potency", "setting": "[3]", "result": "inactive"}
    ]},
    {"smiles": "CC(=O)OC1CC2(C)C(CCC(C)C23Cc2c(O)cc4c(c2O3)CNC4=O)C(C)(C)C1O", "note": "(configuration not stated)", "values": [
      {"measurement": "Potency", "setting": "[1]", "result": "inactive"},
      {"measurement": "Potency", "setting": "[2]", "result": "inactive"},
      {"measurement": "Potency", "setting": "[3]", "result": "inactive"}
    ]},
    {"smiles": "CC1(C(=O)O)CCCC2(C)C3CCC4CC3(CCC12)CC4C(=O)O", "note": "(configuration not stated)", "values": [
      {"measurement": "Potency", "setting": "[1]", "result": "inactive"},
      {"measurement": "Potency", "setting": "[2]", "result": "inactive"},
      {"measurement": "Potency", "setting": "[3]", "result": "inactive"}
    ]},
    {"smiles": "CC(C)=CC1C[C@](C)(O)[C@@H]2[C@H]3CCC4[C@@]5(C)CC[C@H](O[C@@H]6OC[C@H](O)[C@H](O[C@@H]7O[C@H](CO[C@@H]8O[C@H](CO)[C@@H](O)[C@H](O)[C@H]8O)[C@@H](O)[C@H](O)[C@H]7O)[C@H]6O[C@@H]6O[C@@H](C)[C@H](O)[C@@H](O)[C@H]6O)C(C)(C)[C@@H]5CC[C@@]4(C)[C@@]34CO[C@@]2(C4)O1", "note": "(some centres not stated)", "values": [
      {"measurement": "activity change, negative = thiol reactive", "setting": "[1]", "result": "458% [at 11.5 µM]"},
      {"measurement": "activity, negative = inhibition", "setting": "[2]", "result": "4.79% [at 11.6 µM]"},
      {"measurement": "redox activity (% of DA3003)", "setting": "[3]", "result": "14.6% [at 11.5 µM]"}
    ]},
    {"smiles": "CC(=O)C1CCC(=O)N1Cc1ccccc1", "note": "(configuration not stated)", "values": [
      {"measurement": "Potency", "setting": "[1]", "result": "inactive"},
      {"measurement": "Potency", "setting": "[2]", "result": "inactive"},
      {"measurement": "Potency", "setting": "[3]", "result": "inactive"}
    ]},
    {"smiles": "CC1OC(O[C@@H]2[C@H](O)[C@@H](OC3OC(CO)C(O)C(O)C3O)[C@H](OC(=O)[C@]34CCC(C)(C)C[C@H]3C3=CCC5[C@@]6(C)CC[C@H](O[C@@H]7O[C@H](C(=O)O)[C@@H](O)[C@H](O[C@@H]8OC[C@@H](O)[C@H](O)[C@H]8O)[C@H]7O[C@@H]7O[C@H](CO)[C@H](O)[C@H](O)[C@H]7O)[C@@](C)(C=O)C6CC[C@@]5(C)[C@]3(C)C[C@H]4O)O[C@@H]2C)C(O)C(O)C1OC1OCC(O)C(O)C1O", "note": "(some centres not stated)", "values": [
      {"measurement": "activity change, negative = thiol reactive", "setting": "[1]", "result": "299% [at 6.41 µM]"},
      {"measurement": "activity, negative = inhibition", "setting": "[2]", "result": "0% [at 6.45 µM]"},
      {"measurement": "redox activity (% of DA3003)", "setting": "[3]", "result": "-1.5% [at 6.41 µM]"}
    ]}
  ]
}
